Data: PubChem BioAssay (Tox21)
Records with an inconclusive call do not appear. Values without a mark were called inactive. The source made the active and inactive calls. The call rests on the fitted dose curve; in most records, active means well fitted cell-killing curve with a large enough effect in the repeat runs; inconclusive means weak or mixed curves, or effect the other way; inactive means flat fitted curve, though single readings scatter.

assay: cAMP Responsive Elements (CRE) small molecule agonists, cell-based qHTS assay: qHTS cell viability counter screen (AID 2060914); details: CRE-bla HEK293T viability, CellTiter-Glo luminescence, 5 h; series mostly up to 92.4 µM; activity change, negative = cytotoxicity: at the top concentration;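 further: viability read after 3 h of compound exposure; nearly all actives have a fitted effect of over 50% in size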
From the text: National Center for Advancing Translational Sciences [NCATS]
Division of Preclinical Innovation [DPI]
U.S. Environmental Protection Agency [EPA]
National Institutes of Environmental Health Sciences [NIEHS]
National Toxicology Program [NTP]
U.S. Food and Drug Administration [FDA]
CREB (cyclic-AMP Responsive Element Binding Protein) is a cellular transcription factor. It binds to certain DNA sequences called cAMP Responsive Elements (CRE) and regulates the transcription of the genes. […] This cell line can be used to find agonists/antagonists of the cyclic AMP signaling pathway. The activation of the report gene under culture conditions can be detected by fluorescence intensity. This cell line has been used to screen the Tox21 10K compound library to identify agonists that induce oxidative stress. The cytotoxicity of the Tox21 compound library against the CRE-bla cell line was tested in parallel by measuring the cell viability using CellTiter-Glo assay (Promega, Madison, WI) in the same wells.
Tox21 Assay Protocol Summary:
CRE-bla Hek 293T cells were suspended in assay medium (DMEM containing 10% dialyzed FBS, 0.1 mM NEAA, 1 mM sodium pyruvate and 25 mM HEPES) and dispensed at 2,000 cells/5 uL /well into 1536-well black wall/clear bottom plates using a Multidrop Combi (ThermoFisher Scientific, Waltham, MA) dispenser. After the assay plates were incubated at 37 C/5% CO2 for 18 hrs, 23 nL of compounds dissolved in DMSO, positive controls or DMSO only was transferred to the assay plate by a pintool workstation (Kalypsys, San Diego, CA). After the plates were incubated at 37 C/5% CO2 for 3 hrs, 1 uL of LiveBLAzer B/G FRET substrate (Invitrogen, Carlsbad, CA) was added to each well using Bioraptr Flying Reagent Dispenser (FRD, Aurora Discovery, San Diego, CA). The plates were incubated at room temperature for 2 h, then fluorescence intensities were measured using an Envision plate reader (PerkinElmer, Shelton, CT) at Excitation 405nm, Emission 460nm and 530nm. The % activity was determined from the ratio of 460nm/530nm. For cell viability readout that measures cytotoxicity, 4 uL /well of CellTiter-Glo reagent was added into the assay plates using Bioraptr FRD. After 30 min incubation at room temperature, the luminescence intensity in the assay plates was measured using a ViewLux (PerkinElmer, Shelton, CT) plate reader.
On the % scale 0 is the no-effect control and ±100 the full control effect.

Row | SMILES | activity change, negative = cytotoxicity | Potency
1 | C[Si](C)O[Si](C)C | -13.9% | –
2 | CCCCCCC1CCC(=O)O1 (stereo not given) | -7.94% | –
3 | CC1(C)[C@@H]2CC[C@@]1(C)C(=O)C2 | – | inactive
4 | Cc1cccc([N+](=O)[O-])c1C | – | inactive
5 | c1cc[c]([Bi]([c]2ccccc2)[c]2ccccc2)cc1 | 0.0394% | –
6 | C=CC(C)CCC=C(C)C (stereo not given) | 7.69% | –
7 | CC(C)=CCOC(=O)c1ccccc1 | 4.39% | –
8 | CCOC(=O)Cn1c(=O)sc2cccc(Cl)c21 | -19% | –
9 | CC(C)NC(=O)c1ccc(C=O)cc1 | 0.0667% [at 42.5 µM] | –
10 | COC(C)(C)OC | 5.63% | –
11 | O=C(Cn1ccnc1[N+](=O)[O-])NCCO | -0.225% [at 42.5 µM] | –
12 | CCC(C)C(C)=O (stereo not given) | 9.79% | –
13 | CCC(O)OCCCOC (stereo not given) | 5.66% | –
14 | CN(C)CC[C@@H](c1ccc(Cl)cc1)c1ccccn1 | -4.26% [at 42.5 µM] | –
15 | CC(C)OC(=O)CCCCC(=O)OC(C)C | -13.3% | –
16 | CCCCCCC(=O)OCC | 11.5% | –
17 | CCNC(=O)C(C)OC(=O)Nc1ccccc1 (stereo not given) | -2.31% | –
18 | CC/C=C\CC/C=C/C(OCC)OCC | -5.77% | –
19 | COc1ccc2nc(N)sc2c1 | – | inactive
20 | NC1[C@H]2CN(c3nc4c(cc3F)c(=O)c(C(=O)O)cn4-c3ccc(F)cc3F)C[C@@H]12 (stereo not given in full) | -6.57% [at 42.5 µM] | –

Row | SMILES | activity change, negative = cytotoxicity | Potency
21 | Nc1ccc(/C=C/c2ccc(N)cc2S(=O)(=O)O)c(S(=O)(=O)O)c1 | 6.77% [at 0.349 µM] | –
22 | CCC(C)n1ncn(-c2ccc(N3CCN(c4ccc(OC[C@H]5CO[C@](Cn6cncn6)(c6ccc(Cl)cc6Cl)O5)cc4)CC3)cc2)c1=O (stereo not given in full) | 3.01% [at 42.5 µM] | –
23 | Cc1ccc(C)o1 | -9.79% | –
24 | Oc1c(I)cc(I)c2cccnc12 | -0.126% [at 42.5 µM] | –
25 | CNC1(C)C2CCC(C2)C1(C)C (stereo not given) | -5.16% [at 42.5 µM] | –
26 | O=[N+]([O-])c1cccc(Cl)c1Cl | 1.17% | –
27 | N=c1nc(N2CCCCC2)cc(N)n1O | -0.597% [at 42.5 µM] | –
28 | CCN1CN(CC)CN(CC)C1 | 0.681% | –
29 | Fc1c(F)c(F)c(Br)c(F)c1F | 7.59% | –
30 | Oc1ccc2ccccc2c1N=Nc1ccccc1 | -22.9% | –
31 | COC(=O)c1cc(Cl)c(NC(C)=O)cc1OC | 0.921% [at 42.5 µM] | –
32 | CC(=O)S[C@@H]1CC2=CC(=O)CC[C@]2(C)[C@H]2CC[C@@]3(C)[C@@H](CC[C@@]34CCC(=O)O4)[C@H]12 | 12.1% | –
33 | CC1CCC2CC1C2(C)C (stereo not given) | – | inactive
34 | O=C1CCCc2c(O)cccc21 | -4.48% [at 42.5 µM] | –
35 | CCCNC(=O)NS(=O)(=O)c1ccc(Cl)cc1 | – | inactive
36 | CO[Si](CCCNCCC[Si](OC)(OC)OC)(OC)OC | 0.102% | –
37 | Nc1ccc(O)cc1 | – | inactive
38 | CCCC(=O)Nc1ccc(OCC(O)CNC(C)C)c(C(C)=O)c1 (stereo not given) | 6.05% [at 42.5 µM] | –
39 | Cc1sccc1Br | 1.67% [at 42.5 µM] | –
40 | COC(=O)c1cc(Cl)ccc1NS(=O)(=O)C(F)(F)F | -0.91% [at 42.5 µM] | –
